Assay [1] addresses Tyrosine-protein kinase SYK (Homo sapiens) (UniProt P43405). The settings on record: at 10 µM.
Assay [2] addresses T1, Mitogen-activated protein kinase kinase kinase 7 (Homo sapiens) (UniProt O43318).
T1 sequence (whole entry): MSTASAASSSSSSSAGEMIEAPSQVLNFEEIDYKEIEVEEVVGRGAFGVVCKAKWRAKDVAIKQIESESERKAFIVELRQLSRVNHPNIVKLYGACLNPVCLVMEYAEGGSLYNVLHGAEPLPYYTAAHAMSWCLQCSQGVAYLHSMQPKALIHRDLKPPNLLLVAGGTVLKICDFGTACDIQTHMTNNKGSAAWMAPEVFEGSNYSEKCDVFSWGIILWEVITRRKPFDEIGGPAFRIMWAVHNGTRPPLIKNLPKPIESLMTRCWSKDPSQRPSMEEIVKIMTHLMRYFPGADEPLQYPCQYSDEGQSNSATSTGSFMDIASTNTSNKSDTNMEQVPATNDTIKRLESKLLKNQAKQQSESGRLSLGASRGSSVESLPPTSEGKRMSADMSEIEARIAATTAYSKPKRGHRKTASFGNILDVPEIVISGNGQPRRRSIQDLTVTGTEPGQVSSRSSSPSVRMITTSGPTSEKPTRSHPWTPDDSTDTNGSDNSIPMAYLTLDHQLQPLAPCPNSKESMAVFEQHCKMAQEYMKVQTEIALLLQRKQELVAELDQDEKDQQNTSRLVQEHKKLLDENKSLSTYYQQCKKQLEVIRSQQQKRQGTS
The settings on record: at 1 µM.

Assay [3] addresses T1, Mitogen-activated protein kinase kinase kinase 7 (Homo sapiens). The settings on record: at 10 µM.
Assay [4] concerns the target T2, Serine/threonine-protein kinase TAO1 (Homo sapiens) (UniProt Q7L7X3).
T2 sequence (whole entry): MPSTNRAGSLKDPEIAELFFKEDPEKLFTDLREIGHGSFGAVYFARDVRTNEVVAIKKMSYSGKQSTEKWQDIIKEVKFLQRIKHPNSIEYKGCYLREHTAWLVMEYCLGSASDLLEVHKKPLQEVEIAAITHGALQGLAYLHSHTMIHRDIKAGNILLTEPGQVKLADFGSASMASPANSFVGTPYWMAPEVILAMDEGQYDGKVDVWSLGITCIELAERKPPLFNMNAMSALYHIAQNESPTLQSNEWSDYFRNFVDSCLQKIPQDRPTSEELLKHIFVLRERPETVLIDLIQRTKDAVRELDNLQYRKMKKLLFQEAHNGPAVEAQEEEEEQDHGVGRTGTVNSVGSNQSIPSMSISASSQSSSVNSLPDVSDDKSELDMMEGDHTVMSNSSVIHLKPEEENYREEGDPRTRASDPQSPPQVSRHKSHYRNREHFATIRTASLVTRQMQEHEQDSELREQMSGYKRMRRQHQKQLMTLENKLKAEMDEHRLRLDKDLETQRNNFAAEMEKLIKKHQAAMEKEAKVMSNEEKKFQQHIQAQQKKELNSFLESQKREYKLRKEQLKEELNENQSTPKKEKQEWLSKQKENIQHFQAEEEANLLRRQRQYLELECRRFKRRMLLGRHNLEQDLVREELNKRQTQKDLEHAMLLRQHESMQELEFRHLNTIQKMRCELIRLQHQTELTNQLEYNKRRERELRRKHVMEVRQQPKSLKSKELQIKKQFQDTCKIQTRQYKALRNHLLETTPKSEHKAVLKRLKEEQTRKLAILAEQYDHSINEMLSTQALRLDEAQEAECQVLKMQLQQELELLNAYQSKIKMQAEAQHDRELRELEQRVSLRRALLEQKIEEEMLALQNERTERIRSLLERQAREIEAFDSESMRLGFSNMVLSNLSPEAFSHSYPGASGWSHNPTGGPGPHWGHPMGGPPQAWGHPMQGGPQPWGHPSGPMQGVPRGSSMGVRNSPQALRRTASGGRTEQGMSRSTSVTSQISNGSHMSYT
The settings on record: at 1 µM.

The target in assay [5] is T2, Serine/threonine-protein kinase TAO1 (Homo sapiens). The settings on record: at 10 µM.
In assay [6] the target is T3, Serine/threonine-protein kinase TAO3 (Homo sapiens) (UniProt Q9H2K8).
T3 sequence (whole entry): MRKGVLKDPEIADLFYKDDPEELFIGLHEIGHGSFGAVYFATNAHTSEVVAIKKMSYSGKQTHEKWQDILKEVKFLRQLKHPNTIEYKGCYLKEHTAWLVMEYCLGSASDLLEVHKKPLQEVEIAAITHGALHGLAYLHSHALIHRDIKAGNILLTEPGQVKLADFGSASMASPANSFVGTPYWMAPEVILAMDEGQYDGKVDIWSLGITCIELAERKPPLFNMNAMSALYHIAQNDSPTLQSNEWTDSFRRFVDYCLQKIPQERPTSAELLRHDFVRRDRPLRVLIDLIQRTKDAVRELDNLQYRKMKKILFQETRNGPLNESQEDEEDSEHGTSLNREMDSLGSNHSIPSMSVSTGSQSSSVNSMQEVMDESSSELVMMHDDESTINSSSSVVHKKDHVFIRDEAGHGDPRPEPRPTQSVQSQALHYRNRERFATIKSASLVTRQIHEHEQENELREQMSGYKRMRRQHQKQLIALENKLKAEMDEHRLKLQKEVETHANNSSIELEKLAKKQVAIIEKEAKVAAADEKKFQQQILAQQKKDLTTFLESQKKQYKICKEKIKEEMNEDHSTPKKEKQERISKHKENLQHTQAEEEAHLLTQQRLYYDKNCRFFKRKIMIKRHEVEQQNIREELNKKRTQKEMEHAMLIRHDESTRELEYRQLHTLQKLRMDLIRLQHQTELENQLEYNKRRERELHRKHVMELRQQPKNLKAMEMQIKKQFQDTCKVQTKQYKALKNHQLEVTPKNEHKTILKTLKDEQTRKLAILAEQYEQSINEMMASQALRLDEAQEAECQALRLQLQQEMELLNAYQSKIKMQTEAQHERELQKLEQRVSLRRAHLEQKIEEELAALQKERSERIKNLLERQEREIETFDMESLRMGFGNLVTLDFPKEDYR
The settings on record: at 1 µM.

The target of assay [7] is T3, Serine/threonine-protein kinase TAO3 (Homo sapiens). The settings on record: at 10 µM.
The target in assay [8] is T4, Serine/threonine-protein kinase TBK1 (Homo sapiens) (UniProt Q9UHD2).
T4 sequence (whole entry): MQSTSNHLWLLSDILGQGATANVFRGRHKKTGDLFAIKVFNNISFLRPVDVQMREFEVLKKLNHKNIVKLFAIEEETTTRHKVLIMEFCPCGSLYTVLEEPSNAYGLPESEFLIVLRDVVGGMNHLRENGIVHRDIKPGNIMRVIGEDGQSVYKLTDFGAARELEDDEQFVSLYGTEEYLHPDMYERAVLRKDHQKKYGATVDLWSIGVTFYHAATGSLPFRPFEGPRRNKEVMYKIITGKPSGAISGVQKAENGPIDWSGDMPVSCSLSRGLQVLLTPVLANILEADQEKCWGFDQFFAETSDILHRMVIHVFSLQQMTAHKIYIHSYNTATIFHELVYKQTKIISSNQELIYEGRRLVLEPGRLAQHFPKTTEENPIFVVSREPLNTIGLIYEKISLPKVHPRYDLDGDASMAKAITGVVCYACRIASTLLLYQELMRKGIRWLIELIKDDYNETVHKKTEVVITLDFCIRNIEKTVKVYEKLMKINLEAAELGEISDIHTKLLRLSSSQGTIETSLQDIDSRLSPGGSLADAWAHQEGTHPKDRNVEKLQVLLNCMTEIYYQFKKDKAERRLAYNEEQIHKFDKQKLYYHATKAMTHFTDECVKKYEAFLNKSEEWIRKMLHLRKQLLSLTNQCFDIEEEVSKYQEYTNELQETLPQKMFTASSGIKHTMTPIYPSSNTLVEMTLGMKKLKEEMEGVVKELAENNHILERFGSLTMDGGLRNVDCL
The settings on record: at 1 µM.

The target of assay [9] is T4, Serine/threonine-protein kinase TBK1 (Homo sapiens). The settings on record: at 10 µM.
The target of assay [10] is Insulin receptor (Homo sapiens) (UniProt P06213). The settings on record: at 1 µM.
Assay [11] has as its target T5, Serine/threonine-protein kinase TAO2 (Homo sapiens) (UniProt Q9UL54).
T5 sequence (whole entry): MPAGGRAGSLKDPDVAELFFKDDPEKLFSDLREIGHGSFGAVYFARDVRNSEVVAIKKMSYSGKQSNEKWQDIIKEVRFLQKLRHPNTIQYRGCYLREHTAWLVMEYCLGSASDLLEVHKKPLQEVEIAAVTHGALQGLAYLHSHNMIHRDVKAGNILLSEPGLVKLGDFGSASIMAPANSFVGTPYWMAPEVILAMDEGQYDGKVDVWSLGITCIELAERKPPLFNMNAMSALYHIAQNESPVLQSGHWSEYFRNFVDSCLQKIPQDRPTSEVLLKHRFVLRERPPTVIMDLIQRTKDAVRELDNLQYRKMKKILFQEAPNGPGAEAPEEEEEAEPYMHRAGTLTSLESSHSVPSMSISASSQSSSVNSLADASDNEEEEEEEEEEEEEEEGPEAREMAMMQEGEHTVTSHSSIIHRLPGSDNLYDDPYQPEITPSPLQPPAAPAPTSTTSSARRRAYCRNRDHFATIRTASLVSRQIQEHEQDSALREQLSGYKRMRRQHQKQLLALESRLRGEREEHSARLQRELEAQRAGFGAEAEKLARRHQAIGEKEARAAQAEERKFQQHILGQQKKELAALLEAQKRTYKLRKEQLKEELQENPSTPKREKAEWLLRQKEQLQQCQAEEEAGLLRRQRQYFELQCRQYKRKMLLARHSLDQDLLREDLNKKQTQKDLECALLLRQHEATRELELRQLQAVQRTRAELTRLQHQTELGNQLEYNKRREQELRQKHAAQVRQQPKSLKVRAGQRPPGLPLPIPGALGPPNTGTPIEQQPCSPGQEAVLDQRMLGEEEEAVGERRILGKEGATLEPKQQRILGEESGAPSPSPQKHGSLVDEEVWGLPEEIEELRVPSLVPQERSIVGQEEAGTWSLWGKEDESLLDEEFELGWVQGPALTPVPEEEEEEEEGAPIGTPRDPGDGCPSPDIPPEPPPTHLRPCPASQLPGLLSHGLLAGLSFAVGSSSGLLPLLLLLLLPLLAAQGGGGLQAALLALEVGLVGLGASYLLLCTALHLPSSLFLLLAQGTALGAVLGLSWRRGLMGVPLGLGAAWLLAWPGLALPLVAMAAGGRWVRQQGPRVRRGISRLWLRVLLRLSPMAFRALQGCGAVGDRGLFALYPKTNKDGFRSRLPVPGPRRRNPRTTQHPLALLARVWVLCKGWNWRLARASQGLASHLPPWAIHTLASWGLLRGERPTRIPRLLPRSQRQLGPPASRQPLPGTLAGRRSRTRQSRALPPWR
The settings on record: at 1 µM.

The target of assay [12] is T5, Serine/threonine-protein kinase TAO2 (Homo sapiens). The settings on record: at 10 µM.
Assay [13] has as its target T6, TGF-beta receptor type-1 (Homo sapiens) (UniProt P36897).
T6 sequence (whole entry): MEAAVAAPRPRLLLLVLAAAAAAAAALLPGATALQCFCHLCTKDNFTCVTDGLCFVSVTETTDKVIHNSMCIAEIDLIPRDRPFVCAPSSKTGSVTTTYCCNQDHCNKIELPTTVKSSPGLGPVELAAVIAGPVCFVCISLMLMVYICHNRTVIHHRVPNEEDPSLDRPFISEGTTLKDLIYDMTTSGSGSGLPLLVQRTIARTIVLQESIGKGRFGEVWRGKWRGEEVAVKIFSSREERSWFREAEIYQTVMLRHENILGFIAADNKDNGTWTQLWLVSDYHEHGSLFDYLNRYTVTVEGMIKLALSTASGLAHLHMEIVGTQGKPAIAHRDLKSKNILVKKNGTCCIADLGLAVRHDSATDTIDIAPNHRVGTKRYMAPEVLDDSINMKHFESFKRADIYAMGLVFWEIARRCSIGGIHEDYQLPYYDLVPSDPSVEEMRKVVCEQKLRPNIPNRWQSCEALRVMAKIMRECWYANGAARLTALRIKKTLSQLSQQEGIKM
The settings on record: at 1 µM.

For assay [14], the target named is T6, TGF-beta receptor type-1 (Homo sapiens). The settings on record: at 10 µM.
For assay [15], the target named is Insulin-like growth factor 1 receptor (Homo sapiens) (UniProt P08069). The settings on record: at 1 µM.
For assay [16] the target is unchanged. The settings on record: at 10 µM.
The target of assay [17] is T7, Inhibitor of nuclear factor kappa-B kinase subunit beta (Homo sapiens) (UniProt O14920).
T7 sequence (whole entry): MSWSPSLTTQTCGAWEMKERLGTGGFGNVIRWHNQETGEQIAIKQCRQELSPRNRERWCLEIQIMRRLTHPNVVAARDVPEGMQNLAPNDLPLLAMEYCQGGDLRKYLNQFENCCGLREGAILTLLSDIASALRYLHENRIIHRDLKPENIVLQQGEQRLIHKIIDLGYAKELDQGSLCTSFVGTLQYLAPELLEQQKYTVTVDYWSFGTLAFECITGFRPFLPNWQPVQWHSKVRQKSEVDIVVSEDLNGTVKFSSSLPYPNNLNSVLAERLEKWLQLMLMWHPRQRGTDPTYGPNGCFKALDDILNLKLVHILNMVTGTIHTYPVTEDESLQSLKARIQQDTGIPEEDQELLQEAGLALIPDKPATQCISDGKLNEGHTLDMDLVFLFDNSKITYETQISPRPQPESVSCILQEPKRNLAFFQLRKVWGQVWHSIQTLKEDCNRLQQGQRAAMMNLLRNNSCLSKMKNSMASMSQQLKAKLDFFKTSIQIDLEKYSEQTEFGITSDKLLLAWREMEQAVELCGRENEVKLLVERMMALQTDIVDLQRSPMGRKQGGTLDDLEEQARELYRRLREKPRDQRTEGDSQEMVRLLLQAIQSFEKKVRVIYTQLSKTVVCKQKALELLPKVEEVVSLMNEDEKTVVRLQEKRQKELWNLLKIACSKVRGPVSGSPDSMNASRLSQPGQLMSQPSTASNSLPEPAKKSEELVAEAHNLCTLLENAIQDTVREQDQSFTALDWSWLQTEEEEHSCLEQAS
The settings on record: at 10 µM.

Results on two compounds are retold here after ChEMBL document CHEMBL2218924, “A broad activity screen in support of a chemogenomic map for kinase signalling research and drug discovery” (Biochem J, 2013).

Sequence of Insulin-like growth factor 1 receptor (Homo sapiens) (P08069 31-736 limits assumed): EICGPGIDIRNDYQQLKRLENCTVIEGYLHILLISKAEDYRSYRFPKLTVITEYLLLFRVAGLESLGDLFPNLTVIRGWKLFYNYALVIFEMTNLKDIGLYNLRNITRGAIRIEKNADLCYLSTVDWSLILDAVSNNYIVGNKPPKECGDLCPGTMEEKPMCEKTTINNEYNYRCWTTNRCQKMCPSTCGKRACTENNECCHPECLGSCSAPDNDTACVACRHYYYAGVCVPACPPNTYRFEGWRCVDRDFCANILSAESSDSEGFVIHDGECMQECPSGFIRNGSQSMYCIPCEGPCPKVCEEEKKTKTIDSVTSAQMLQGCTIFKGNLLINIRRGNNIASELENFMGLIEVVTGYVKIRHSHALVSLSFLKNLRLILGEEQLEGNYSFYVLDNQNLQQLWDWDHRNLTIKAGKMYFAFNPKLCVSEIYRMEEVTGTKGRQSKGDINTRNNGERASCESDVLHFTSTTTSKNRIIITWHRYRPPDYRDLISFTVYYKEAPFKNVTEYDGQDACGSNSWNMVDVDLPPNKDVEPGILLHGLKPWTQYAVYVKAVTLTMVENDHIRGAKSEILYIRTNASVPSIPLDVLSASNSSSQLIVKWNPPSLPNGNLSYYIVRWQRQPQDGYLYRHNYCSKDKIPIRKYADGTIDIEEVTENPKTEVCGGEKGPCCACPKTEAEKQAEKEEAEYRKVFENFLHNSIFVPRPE
Sequence of Insulin-like growth factor 1 receptor (Homo sapiens) (P08069 741-1367 limits assumed): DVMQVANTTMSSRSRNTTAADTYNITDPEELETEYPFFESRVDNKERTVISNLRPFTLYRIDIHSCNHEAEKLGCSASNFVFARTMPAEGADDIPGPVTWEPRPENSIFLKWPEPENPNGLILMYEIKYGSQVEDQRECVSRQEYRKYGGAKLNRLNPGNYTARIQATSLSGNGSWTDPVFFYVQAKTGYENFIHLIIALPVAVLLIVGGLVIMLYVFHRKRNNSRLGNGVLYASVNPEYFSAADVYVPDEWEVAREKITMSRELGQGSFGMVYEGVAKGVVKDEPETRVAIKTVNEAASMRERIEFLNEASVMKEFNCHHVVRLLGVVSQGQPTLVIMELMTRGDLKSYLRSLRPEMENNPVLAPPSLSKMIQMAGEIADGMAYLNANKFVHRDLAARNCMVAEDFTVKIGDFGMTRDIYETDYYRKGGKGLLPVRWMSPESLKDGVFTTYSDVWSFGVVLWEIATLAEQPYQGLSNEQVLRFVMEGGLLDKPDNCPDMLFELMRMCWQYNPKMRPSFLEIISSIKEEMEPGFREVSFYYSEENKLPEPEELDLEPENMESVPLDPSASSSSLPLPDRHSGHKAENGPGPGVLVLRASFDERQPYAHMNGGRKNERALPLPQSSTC
Sequence of Insulin receptor (Homo sapiens) (P06213 28-758 limits assumed): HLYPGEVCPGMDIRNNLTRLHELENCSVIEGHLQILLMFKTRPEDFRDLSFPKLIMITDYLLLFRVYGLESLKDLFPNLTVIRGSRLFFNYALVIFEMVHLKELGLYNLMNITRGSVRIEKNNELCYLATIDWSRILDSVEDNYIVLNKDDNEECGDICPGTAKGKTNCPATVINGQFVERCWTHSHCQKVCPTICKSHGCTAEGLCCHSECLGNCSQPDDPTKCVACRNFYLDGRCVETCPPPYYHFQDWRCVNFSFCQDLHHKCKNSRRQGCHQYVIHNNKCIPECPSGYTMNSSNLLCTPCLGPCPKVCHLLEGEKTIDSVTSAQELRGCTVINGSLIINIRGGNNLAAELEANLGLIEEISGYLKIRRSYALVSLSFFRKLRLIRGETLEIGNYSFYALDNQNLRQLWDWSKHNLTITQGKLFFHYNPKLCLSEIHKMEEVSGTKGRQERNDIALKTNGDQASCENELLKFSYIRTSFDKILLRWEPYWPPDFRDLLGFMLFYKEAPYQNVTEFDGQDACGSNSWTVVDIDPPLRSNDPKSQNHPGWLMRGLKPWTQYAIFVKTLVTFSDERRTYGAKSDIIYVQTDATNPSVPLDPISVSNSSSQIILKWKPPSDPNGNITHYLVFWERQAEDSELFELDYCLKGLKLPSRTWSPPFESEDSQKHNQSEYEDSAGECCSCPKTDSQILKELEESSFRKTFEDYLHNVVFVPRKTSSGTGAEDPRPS
Sequence of Insulin receptor (Homo sapiens) (P06213 763-1382 limits assumed): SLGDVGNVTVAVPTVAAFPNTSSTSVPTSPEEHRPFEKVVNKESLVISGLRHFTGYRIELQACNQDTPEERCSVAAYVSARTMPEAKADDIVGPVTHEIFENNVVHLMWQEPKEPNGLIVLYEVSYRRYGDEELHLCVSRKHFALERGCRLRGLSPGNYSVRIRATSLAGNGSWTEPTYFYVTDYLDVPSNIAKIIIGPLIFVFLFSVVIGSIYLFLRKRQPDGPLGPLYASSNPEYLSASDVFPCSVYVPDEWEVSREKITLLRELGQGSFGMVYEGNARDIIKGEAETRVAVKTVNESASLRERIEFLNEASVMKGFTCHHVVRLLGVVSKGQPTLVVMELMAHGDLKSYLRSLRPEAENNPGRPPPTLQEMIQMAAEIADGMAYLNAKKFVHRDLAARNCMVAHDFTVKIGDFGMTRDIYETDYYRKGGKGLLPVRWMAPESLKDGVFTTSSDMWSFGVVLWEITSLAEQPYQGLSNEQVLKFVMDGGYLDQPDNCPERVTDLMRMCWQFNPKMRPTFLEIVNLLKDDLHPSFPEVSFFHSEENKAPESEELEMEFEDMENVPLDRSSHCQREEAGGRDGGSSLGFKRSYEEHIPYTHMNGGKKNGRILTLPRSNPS

Take `O=C1NC(=O)C(c2cn(CCCO)c3ncccc23)=C1c1cnccn1`: the residual activity was determined as 96% in [1]; 94% in assay [2]; 81% in assay [3]; 86% in assay [4]; 69% in assay [5]; 83% in assay [6]. Besides, the residual activity is 77% in assay [7], 92% in [8], 67% in assay [9] and 122% in [10].

Consider `CC(C)[C@H](CO)Nc1nc(Nc2cc(N)cc(Cl)c2)c2ncn(C(C)C)c2n1`, for which the residual activity was determined as 73% in assay [1]; 85% in [2]; 30% in assay [3]; 92% in [4]; 52% in [5]; 88% in assay [11]. Further, the residual activity stood at 73% in assay [12]; 93% in assay [6]; 54% in assay [7]; 97% in assay [8]; 43% in [9]; 98% in assay [13]. The residual activity in assay [14] was 91%; in assay [15] it was 75%; in assay [16], 17%; in [17], 88%; in assay [10], 90%.
